# “And” between values parts separate entries of the source, which are not always exact repeats. Equal entries are not always repeated. Inconclusive results are not listed. Entries that show only a call come without a potency. Where a structure was tested more than once in an assay, its records may differ in their call. The source made the active and inactive calls. Unless noted, the call rests on the fitted dose curve; in most records, active means well fitted curve in the direction sought with a large enough effect; inconclusive means small, poorly fitted or top-dose-only effect, or another doubt; inactive means no such curve, though single readings can be large; an effect the other way counts as inactive or inconclusive. Peptide text beside a SMILES is read from it.
# Assays:
# [1] = P-glycoprotein substrates identified in KB-3-1 adenocarcinoma cell line, qHTS therapeutic library screen (AID 1346986); further: nearly all actives have a fitted effect of over 60% in size
# How it was run: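 Resistance attributable to P-gp was assessed by comparing AC50 in KB-8-5-11 with parental KB-3-1 and by tariquidar reversal. Cells were exposed 72 h and viability read by CellTiter-Glo.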
# [2] = Identifying Small Molecule Inhibitors of Pancreatic Cancer Stem Cells (SN12C, Adherent) (AID 1259358);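 further: cell survival measured after 48 h of compound exposure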
# How it was run: (§1)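 After a 4 h attachment period, compounds were pinned into wells and cultures held 48 h under standard incubator conditions. Viability was then measured as CellTiter-Glo luminescence following 10 min at room temperature.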
# [3] = Identifying Small Molecule Inhibitors of Pancreatic Cancer Stem Cells (Panc1, Spheroid) (AID 1259359); conditions: Panc1 spheroid cancer stem cell viability;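 further: potency means the concentration at half of the fitted maximal effect; compound exposure lasted 48 h before reading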
# How it was run: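 Adherent (2D) versus sphere (3D) formats; spheres generated 14 d in SCM beforehand. Compound transferred by pin tool after 4 h, 48 h incubation, CellTiter-Glo endpoint.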
# [4] = Identifying Small Molecule Inhibitors of Pancreatic Cancer Stem Cells (Panc1, Adherent) (AID 1259362); conditions: Potency: viability;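 further: compound exposure lasted 48 h before the viability read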
# How it was run: as §1
# [5] = P-glycoprotein substrates identified in KB-8-5-11 adenocarcinoma cell line, qHTS therapeutic library screen (AID 1346987); further: nearly all actives have a fitted effect of over 65% in size; further: potency means the concentration at half of the fitted maximal effect
# How it was run: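 Steps: plate 500 KB-8-5-11 cells/well in DMEM + 10% FCS (colchicine removed); pin compounds in dose-response; incubate 72 h, 37 degree C, 5% CO2; add CellTiter-Glo, 5 min; read luminescence.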
# [6] = Natriuretic polypeptide receptor (hNpr1) antagonism - Pilot counterscreen GloSensor control cell line (AID 1347045; calls by dose curve; further: potency means the concentration at half of the fitted maximal effect)
# How it was run: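 Luminescence was read before and 20 min after adding 50 uM SNP, which stimulates soluble guanylyl cyclase. The HEK293 cells expressing the GloSensor cGMP sensor had been preloaded with 2% reagent for 2 h and treated with compound.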
# [7] = target: Atrial natriuretic peptide receptor 1 (Homo sapiens) (UniProt P16066); test: Natriuretic polypeptide receptor (hNpr1) antagonism - Pilot screen (AID 1347049; calls by dose curve)
# Atrial natriuretic peptide receptor 1 (Homo sapiens), sequence (P16066 whole entry, looked up): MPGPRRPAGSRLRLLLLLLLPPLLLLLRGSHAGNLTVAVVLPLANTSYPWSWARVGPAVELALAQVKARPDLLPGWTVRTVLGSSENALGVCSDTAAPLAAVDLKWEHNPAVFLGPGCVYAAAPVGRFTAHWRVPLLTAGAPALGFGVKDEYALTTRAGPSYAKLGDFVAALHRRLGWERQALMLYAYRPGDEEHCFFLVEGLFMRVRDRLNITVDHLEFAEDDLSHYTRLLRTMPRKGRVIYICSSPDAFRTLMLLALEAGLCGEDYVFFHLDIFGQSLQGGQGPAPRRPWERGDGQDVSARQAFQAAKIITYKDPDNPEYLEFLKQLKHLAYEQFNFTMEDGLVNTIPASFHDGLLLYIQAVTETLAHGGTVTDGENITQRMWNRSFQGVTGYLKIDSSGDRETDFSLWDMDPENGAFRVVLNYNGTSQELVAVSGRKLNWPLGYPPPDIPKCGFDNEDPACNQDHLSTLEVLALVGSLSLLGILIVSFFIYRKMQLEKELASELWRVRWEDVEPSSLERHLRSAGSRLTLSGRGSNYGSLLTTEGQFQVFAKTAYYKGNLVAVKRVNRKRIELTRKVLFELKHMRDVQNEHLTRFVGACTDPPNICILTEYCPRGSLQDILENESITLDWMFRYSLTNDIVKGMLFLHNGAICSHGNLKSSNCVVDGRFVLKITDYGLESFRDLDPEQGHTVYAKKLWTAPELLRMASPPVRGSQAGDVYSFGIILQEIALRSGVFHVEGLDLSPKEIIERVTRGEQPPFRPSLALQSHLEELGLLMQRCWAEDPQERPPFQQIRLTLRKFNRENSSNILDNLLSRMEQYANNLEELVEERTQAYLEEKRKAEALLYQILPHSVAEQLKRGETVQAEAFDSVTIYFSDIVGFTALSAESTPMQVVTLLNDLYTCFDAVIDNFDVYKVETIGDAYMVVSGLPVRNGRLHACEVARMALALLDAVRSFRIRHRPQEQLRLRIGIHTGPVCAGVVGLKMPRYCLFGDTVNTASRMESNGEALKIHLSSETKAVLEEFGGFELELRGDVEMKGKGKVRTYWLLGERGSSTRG
# How it was run: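 HEK293 cells co-expressing hNpr1 and the GloSensor pGS-40F cGMP luciferase sensor were preloaded with 2% GloSensor reagent for 2 h. Compounds were added for 30 min at room temperature, then cells were stimulated with 0.1 nM hNppA for 20 min before luminescence readout.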
# [8] = target: Atrial natriuretic peptide receptor 2 (Homo sapiens) (UniProt P20594); test: Natriuretic polypeptide receptor (hNpr2) antagonism - Pilot subtype selectivity assay (AID 1347050; calls by dose curve)
# Atrial natriuretic peptide receptor 2 (Homo sapiens), sequence (P20594 whole entry, looked up): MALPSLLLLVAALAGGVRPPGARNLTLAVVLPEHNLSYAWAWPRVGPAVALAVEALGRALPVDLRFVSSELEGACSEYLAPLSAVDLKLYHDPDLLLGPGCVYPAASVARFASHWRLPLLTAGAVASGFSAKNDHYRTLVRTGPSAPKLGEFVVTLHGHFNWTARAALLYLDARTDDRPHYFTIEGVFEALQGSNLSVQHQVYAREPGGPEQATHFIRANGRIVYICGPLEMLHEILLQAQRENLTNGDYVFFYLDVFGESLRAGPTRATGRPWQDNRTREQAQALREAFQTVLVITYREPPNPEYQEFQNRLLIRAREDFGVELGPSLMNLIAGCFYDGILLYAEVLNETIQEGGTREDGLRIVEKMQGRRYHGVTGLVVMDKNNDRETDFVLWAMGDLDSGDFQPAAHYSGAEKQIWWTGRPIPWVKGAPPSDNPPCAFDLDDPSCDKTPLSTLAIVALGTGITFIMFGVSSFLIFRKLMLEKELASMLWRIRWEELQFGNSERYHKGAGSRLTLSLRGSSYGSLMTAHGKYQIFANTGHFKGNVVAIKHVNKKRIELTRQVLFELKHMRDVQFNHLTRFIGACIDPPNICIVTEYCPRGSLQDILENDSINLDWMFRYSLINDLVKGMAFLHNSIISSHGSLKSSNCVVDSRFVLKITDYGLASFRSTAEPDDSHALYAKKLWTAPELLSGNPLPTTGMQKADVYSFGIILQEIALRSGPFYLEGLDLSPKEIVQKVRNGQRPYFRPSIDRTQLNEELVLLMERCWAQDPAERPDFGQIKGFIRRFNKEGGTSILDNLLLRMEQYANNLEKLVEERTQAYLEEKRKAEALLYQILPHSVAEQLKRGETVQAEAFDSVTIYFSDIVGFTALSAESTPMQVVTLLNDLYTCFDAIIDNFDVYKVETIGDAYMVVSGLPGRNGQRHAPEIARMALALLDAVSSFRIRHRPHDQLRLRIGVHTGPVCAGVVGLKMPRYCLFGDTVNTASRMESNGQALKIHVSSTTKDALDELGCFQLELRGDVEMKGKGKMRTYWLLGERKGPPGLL
# How it was run: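 cGMP-sensor HEK293/hNpr2 cells; 2% GloSensor reagent 2 h RT; compounds 30 min; baseline luminescence read; 1 nM hNppC agonist 20 min RT; final luminescence read by CCD camera. Antagonism = reduced post-agonist signal.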
smiles,measurement,setting,value
COc1cc(C(C)=O)ccc1OCCCN1CCC(c2noc3cc(F)ccc23)CC1,Potency,[1],inactive
CC(C)c1ccc2c(c1)c(SC(C)(C)C)c(CC(C)(C)C(=O)O)n2Cc1ccc(Cl)cc1,Potency,[2],inactive
same,Potency,[3],18.7 µM (active)
same,Potency,[4],inactive
same,Potency,[5],inactive
same,Potency,[6],13.1 µM (active)
same,Potency,[7],inactive
same,Potency,[8],inactive
CC(C)c1ccc2oc3nc(N)c(C(=O)O)cc3c(=O)c2c1,Potency,[1],inactive
same,Potency,[5],inactive
N[C@@H](Cc1cc(I)c(Oc2cc(I)c(O)c(I)c2)c(I)c1)C(=O)O,Potency,[1],inactive
same,Potency,[5],inactive
CCOC(=O)c1c(C)n(C)c2ccc(O)cc12,Potency,[5],inactive
CC(C)c1nc(CN(C)C(=O)N[C@H](C(=O)N[C@@H](Cc2ccccc2)C[C@H](O)[C@H](Cc2ccccc2)NC(=O)OCc2cncs2)C(C)C)cs1,Potency,[5],inactive
COC(=O)C1=C(C)NC(C)=C(C(=O)OCCCN2CCC(c3ccccc3)(c3ccccc3)CC2)C1c1cccc([N+](=O)[O-])c1 (centres undefined),Potency,[5],inactive and 10.3 µM (active)
Clc1ccc2c(N3CCN(CCCN4CCN(c5ccnc6cc(Cl)ccc56)CC4)CC3)ccnc2c1,Potency,[5],inactive
Cc1nc(-c2ccc(OCC(C)C)c(C#N)c2)sc1C(=O)O,Potency,[5],inactive
O=C1NC(=O)C(c2ccccc2[N+](=O)[O-])=C1Nc1ccc(O)c(Cl)c1,Potency,[1],inactive
same,Potency,[5],inactive
same,Potency,[6],inactive
same,Potency,[7],inactive
same,Potency,[8],inactive
O=C1CCc2ccc(OCCCCN3CCN(c4cccc(Cl)c4Cl)CC3)cc2N1,Potency,[5],inactive
O=c1ccc2ccc(O)c(O)c2o1,Potency,[1],inactive
same,Potency,[5],inactive
same,Potency,[6],inactive
same,Potency,[7],inactive
same,Potency,[8],inactive
CN(C)c1ccc(O)c2c1C[C@H]1C[C@H]3[C@H](N(C)C)C(=O)C(C(N)=O)=C(O)[C@@]3(O)C(=O)C1=C2O,Potency,[5],inactive
Nc1ccn([C@@H]2O[C@H](CO)[C@@H](O)C2O)c(=O)n1 (some centres undefined),Potency,[1],inactive
same,Potency,[5],inactive
same,Potency,[6],inactive
same,Potency,[7],inactive
same,Potency,[8],inactive
CN(C)C(=O)COC(=O)Cc1ccc(OC(=O)c2ccc(N=C(N)N)cc2)cc1,Potency,[5],inactive
O=C(O)c1cn(-c2ccc(F)cc2)c2cc(N3CCNCC3)c(F)cc2c1=O,Potency,[5],inactive
O=C(CCc1ccc(O)cc1)c1c(O)cc(O)cc1O,Potency,[1],inactive
same,Potency,[5],inactive
same,Potency,[7],inactive
same,Potency,[8],inactive
Oc1ccc(-c2nc(-c3ccc(F)cc3)c(-c3ccncc3)[nH]2)cc1,Potency,[1],inactive
same,Potency,[5],inactive
same,Potency,[6],inactive
same,Potency,[8],inactive
Cc1cc(=O)oc2cc(O)ccc12,Potency,[5],inactive
CCC1=C(C)CN(C(=O)NCCc2ccc(S(=O)(=O)NC(=O)NC3CCC(C)CC3)cc2)C1=O (centres undefined),Potency,[5],inactive
CCCc1cc(=O)[nH]c(=S)[nH]1,Potency,[1],inactive
same,Potency,[5],inactive
O=C(OC1C[C@H]2CC[C@@H](C1)[N+]21CCCC1)C(O)(c1ccccc1)c1ccccc1 (some centres undefined),Potency,[5],inactive
Cc1cc2cc3c(C)cc(=O)oc3c(C)c2o1,Potency,[1],inactive
same,Potency,[5],inactive
O=C(O)c1cccc(-c2noc(-c3ccccc3F)n2)c1,Potency,[5],inactive
Cc1cc(=O)c2c(O)c3c(O)cc(=O)c4c3c3c(cc(O)c1c23)C(C)(C)C=4O,Potency,[5],1.46 µM (active) and 4.69 µM (active)
NS(=O)(=O)c1cc(C(=O)O)c(NCc2ccco2)cc1Cl,Potency,[5],inactive
CC(C)[N+]1(C)[C@@H]2CC[C@H]1CC(OC(=O)C(CO)c1ccccc1)C2 (some centres undefined),Potency,[5],inactive
Oc1ccc2ccccc2c1SSc1c(O)ccc2ccccc12,Potency,[1],inactive
same,Potency,[5],inactive
same,outcome,[7],inactive; inac
Cn1c(NCCN(CCO)CCCc2ccc([N+](=O)[O-])cc2)cc(=O)n(C)c1=O,Potency,[5],inactive
CCC(C)(Oc1ccc(C2(c3ccc(OC(C)(CC)C(=O)O)cc3)CCCCC2)cc1)C(=O)O (centres undefined),Potency,[1],inactive
same,Potency,[5],inactive
CC(C)[C@H](N)C(=O)OCCOCn1cnc2c(=O)[nH]c(N)nc21,Potency,[1],inactive
same,Potency,[5],inactive
Cc1nc2n(c(=O)c1CCN1CCC(c3noc4cc(F)ccc34)CC1)CCCC2,Potency,[5],inactive and 8.2 µM (active)
CCCCCCCCCCCCCCCCCCCCCCO,Potency,[5],inactive
COC1=C(OC)C(=O)C(CCCCCCCCCCO)=C(C)C1=O,Potency,[5],inactive
O=C1c2c(O)cc(O)cc2OC(c2ccc(O)c(O)c2)C1O (centres undefined),Potency,[1],inactive
same,Potency,[5],inactive
same,Potency,[6],inactive
same,Potency,[7],inactive
same,Potency,[8],inactive
O=C(NC(Cc1cc(=O)[nH]c2ccccc12)C(=O)O)c1ccc(Cl)cc1 (centres undefined),Potency,[1],inactive
same,Potency,[5],inactive
O=C(O)CCNC(=O)c1ccc(N=Nc2ccc(O)c(C(=O)O)c2)cc1,Potency,[5],inactive
c1cnc2cc3c(cc2n1)C1CNCC3C1,Potency,[1],inactive
same,Potency,[5],inactive
Nc1cc(C(Cl)=C(Cl)Cl)c(S(N)(=O)=O)cc1S(N)(=O)=O,Potency,[5],inactive
C[C@]12CCC(=O)C=C1CC[C@@H]1[C@H]2[C@@H](O)C[C@@]2(C)[C@H]1CC[C@]2(O)C(=O)CO,Potency,[5],inactive
CC(S)C(=O)NCC(=O)O (centres undefined),Potency,[5],inactive
Cc1c(C(=O)NN2CCCCC2)nn(-c2ccc(Cl)cc2Cl)c1-c1ccc(Cl)cc1,Potency,[5],20.6 µM (active)
C[Se]CCC(N)C(=O)O (centres undefined),Potency,[5],inactive
COC(=O)[C@H](Cc1ccccc1)NC(=O)[C@@H](N)CC(=O)O (H-Asp-Phe-OMe),Potency,[5],inactive
CCN(CC)CCOc1ccc(Cc2ccccc2)cc1,Potency,[5],inactive
c1ccc2[nH]c(-c3cscn3)nc2c1,Potency,[5],inactive
O=C(NOCC1CC1)c1ccc(F)c(F)c1Nc1ccc(I)cc1Cl,Potency,[5],18.4 µM (active)
CC1Cc2ccccc2N1NC(=O)c1ccc(Cl)c(S(N)(=O)=O)c1 (centres undefined),Potency,[5],inactive
O=C(CS(=O)Cc1ccco1)NCC=CCOc1cc(CN2CCCCC2)ccn1 (centres undefined),Potency,[5],inactive
C=CCc1cc(OC)c(O)c(C(=O)NCCO)c1,Potency,[5],inactive
CN(C)c1ccc2nc3ccc(=[N+](C)C)cc-3sc2c1,Potency,[5],3.32 µM (active) and 6.51 µM (active)

# — PubChem BioAssay (NCATS)
